D2 PAM-1: Beta-Arrestin HTS for Positive Allosteric Modulators of the Human D2 Dopamine Receptor: Potentiators | D(2) dopamine receptor (Homo sapiens), P14416 | hit rate 0.23% among 360,000 | AID 624464, 2012 | potentiation, % (concentration not given with the values) | DiscoveRx D2 beta-arrestin cells, luminescence, 90 min; 100% = 57 uM dopamine signal; in the data active means potentiation above about 50%; inconclusive means mostly about 30% to 49%
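D2 cells co-treated with compound plus 50 nM dopamine (EC20) for 90 min at 37 deg C to detect potentiation. Beta-arrestin recruitment was read as enzyme-fragment luminescence after 1 h at ambient temperature. Full response was set by 57 uM dopamine.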
D2 antag: HTS Assay for Allosteric Antagonists of the Human D2 Dopamine Receptor: Primary Screen for Antagonists; HEK293 TREx D2 cells, calcium flux, dopamine EC80; inhibition, % at 10 µM; hit rate 2% among 340,000; AID 485344, 2010; in the data active means inhibition above about 30%; inactive means below that, where a call was filed
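Tetracycline-induced HEK293 TREx cells expressing D2 receptor forced-coupled to calcium signalling, loaded with no-wash calcium dye. Compounds added and calcium flux read 180 s, then dopamine added at EC80 and read a further 180 s.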
B2AR arrestin: qHTS assay of beta-arrestin-biased ligands of beta2-adrenergic receptor. Potency, µM (top dose mostly 46.1 µM), hits mostly activators. hit rate 0.02% among 330,000. Beta-2 adrenergic receptor (Homo sapiens), P07550. beta-arrestin recruitment to beta2AR, cell-based reporter. AID 492947, 2010; further: nearly all actives have a fitted effect of over 65% in size
D2 ag-1: Beta-Arrestin HTS for Positive Allosteric Modulators of the Human D2 Dopamine Receptor: Agonists; D(2) dopamine receptor (Homo sapiens), P14416; DiscoveRx PathHunter D2 beta-arrestin, luminescence, 90 min; 100% = 57 uM dopamine signal; activation, % (test concentration not listed); hit rate 0.084% among 360,000; AID 624465, 2012; in the data active means activation above about 40%; inconclusive means between about 15% and that limit
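DiscoveRx PathHunter D2 beta-arrestin cells (2,100/well) attached overnight, then compound-stimulated 90 min at 37 C in HBSS/10 mM HEPES/0.1% Tween-20 buffer; beta-galactosidase complementation read by luminescence after 1 h at ambient temperature. Dopamine 57 uM final (EC100) as control.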
D2 PAM-2: HTS Assay for Positive Allosteric Modulators of the Human D2 Dopamine Receptor: Primary Screen for Potentiators; HEK293 T-REx D2, calcium flux, EC20 dopamine potentiation; D(2) dopamine receptor (Homo sapiens), P14416; potentiation, % at 10 µM; hit rate 0.34% among 340,000;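 active means potentiation over 3 SD above the plate norm, cut at about 30% in these data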
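Calcium flux readout, no-wash dye, 1 read/s. Inducible HEK293 Trex D2 line, overnight 30 C. Compound alone 180 s (agonist flags), then EC20 dopamine, another 180 s to score potentiation.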
D2 ag-2: HTS Assay for Allosteric Agonists of the Human D2 Dopamine Receptor: Primary Screen for Agonists; D(2) dopamine receptor (Homo sapiens), P14416; HEK293 T-REx D2 cells, calcium flux agonist mode; activation, % at 2 µM; hit rate 0.53% among 340,000; AID 485358, 2010;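 active means activation over 3 SD above normal in the single-dose calcium agonist read, cut at about 30% in these data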
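Tetracycline-induced HEK293 T-REx cells with force-coupled D2 receptor, plated overnight at 30 C, loaded with no-wash calcium dye. After a 10 s baseline, compound was pin-added and calcium flux read kinetically for 180 s; calcium rises flagged agonists.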
D3 arrestin ag: qHTS of D3 Dopamine Receptor Agonist: D3 Dopamine Receptor B-arrestin Agonist Confirmatory Assay. shares compounds with D2 ag-2. DiscoveRx D3 beta-arrestin cells, luminescence, 90 min. Potency, µM (top dose mostly 76.9 µM), hits mostly activators. hit rate 4% among 2,300; further: nearly all actives have a fitted effect of over 70% in size
Target sequence (P35462 whole entry, looked up): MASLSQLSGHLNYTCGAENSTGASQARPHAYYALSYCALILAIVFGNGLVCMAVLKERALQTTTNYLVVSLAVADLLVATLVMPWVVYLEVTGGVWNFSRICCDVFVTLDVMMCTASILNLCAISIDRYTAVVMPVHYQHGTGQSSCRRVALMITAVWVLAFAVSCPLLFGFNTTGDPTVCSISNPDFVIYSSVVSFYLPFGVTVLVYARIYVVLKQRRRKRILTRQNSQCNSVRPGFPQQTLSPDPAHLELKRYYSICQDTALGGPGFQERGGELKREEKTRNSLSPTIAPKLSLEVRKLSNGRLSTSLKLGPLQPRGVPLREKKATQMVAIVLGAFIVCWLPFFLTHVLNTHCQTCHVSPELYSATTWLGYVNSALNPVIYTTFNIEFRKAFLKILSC
D2 ag-3: qHTS of D3 Dopamine Receptor Agonist: D2 Dopamine Receptor B-arrestin Agonist Counterscreen; hit rate 5.9% among 2,300; shares compounds with D2 ag-2; DiscoveRx PathHunter D2 beta-arrestin, luminescence, 90 min; response scale: percent relative to full dopamine signal; AID 720507, 2013; Potency, µM (titrated, usually from 76.9 µM), most hits filed as activators; further: nearly all actives have a fitted effect of over 70% in size
Of the large screens only hits and unclear results are named; the others gave an inactive call (follow-up assays come after a bar, where shown); ! = a repeat was not active. Most compounds without a hit are left out; they make up all but 2.4% or so of the library. Unless noted, the call rests on the fitted dose curve; in most records, active means well fitted activation curve with a large enough effect; inconclusive means small, poorly fitted or top-dose-only effect; inactive means flat fitted curve, though single readings scatter.

CCOC(=O)C(=CNc1ccc(N2CCCCC2)c(S(=O)(=O)Nc2ccccc2OC)c1)C(=O)OCC	none (no result: D2 antag, B2AR arrestin, D2 PAM-2, D2 ag-2)
CCN1CCc2nc(N)sc2C1	D2 antag 34.7, D2 ag-2 68.1 | D3 arrestin ag inactive | D2 ag-3 inactive
O=C(Nc1nnc(S(=O)(=O)N2CCOCC2)s1)c1ccccc1Cl	D2 ag-2 52.1! | D3 arrestin ag inactive | D2 ag-3 inactive
CC(OC(=O)COc1ccc(C#N)cc1)C(=O)c1ccccc1 (centres undefined)	D2 antag 32 | D3 arrestin ag inactive | D2 ag-3 inactive
O=C(O)c1ccc(NC2=C(Cl)C(=O)c3ccccc3C2=O)cc1	none
CC(c1ccccc1)n1cc(C(=O)NCCN2CCOCC2)nn1 (centres undefined)	none
O=C(NCC(c1ccco1)N1CCN(c2ccccc2F)CC1)C(=O)NC1CC1 (centres undefined)	D2 antag 32.7 | D3 arrestin ag inconclusive | D2 ag-3 inconclusive
COc1cccc(/C=C/C(=O)OCC(=O)NCCc2ccccc2)c1	D2 ag-2 46.5 | D3 arrestin ag inactive | D2 ag-3 inactive
Cc1cc2nc(C3CCN(CC4COc5ccccc5O4)CC3)[nH]c2cc1C (centres undefined)	D2 ag-2 47 | D3 arrestin ag inactive | D2 ag-3 inconclusive
CCOC(=O)CNC(=O)CSc1nnc(-c2ccco2)n1Cc1ccco1	none
CCOc1ccc(NC(=O)c2cc3c(=O)n4cccc(C)c4nc3s2)cc1	none (no result: D2 PAM-1, D2 antag, B2AR arrestin, D2 ag-1, D2 PAM-2)
Cc1ccc(SCc2[nH]nc3c2C(c2ccc(C)o2)C(C#N)=C(N)O3)cc1 (centres undefined)	none
COc1ccc(N2CCN(Cc3nc(N)nc(N4CCCc5ccccc54)n3)CC2)cc1	D2 ag-2 48.7 | D3 arrestin ag inactive | D2 ag-3 inactive
CCN1C(=O)[C@@H]2[C@@H](c3ccc(-c4ccccc4)cc3)N3CCC[C@@]3(C(=O)OC)[C@@H]2C1=O	none (no result: D2 antag, D2 PAM-2, D2 ag-2)
c1ccc(CCNCCOc2ccccc2)cc1	D2 antag 48, D2 ag-2 56 | D3 arrestin ag inactive | D2 ag-3 inactive
O=C(CSc1nnc2ccc3ccccc3n12)N1CCOCC1	none
O=C(NCCN1CCOCC1)c1ccc2c(c1)ncn2C1CCCCC1	none
C=CCN1CCc2nc(N)sc2CC1	D2 PAM-1 81.2, D2 antag 89.2, D2 ag-1 69.5, D2 ag-2 88.0 | D3 arrestin ag 0.0891µM | D2 ag-3 0.0447µM
O=C(NCc1ccco1)c1ccc(C(=O)NCc2ccco2)cc1	none (no result: D2 antag, B2AR arrestin, D2 PAM-2, D2 ag-2)

High-throughput results: PubChem, National Center for Advancing Translational Sciences (NCATS)
